Bioassay records: PubChem BioAssay, National Center for Advancing Translational Sciences (NCATS)
DT40 TDP1 no CPT: qHTS for Inhibitors of human tyrosyl-DNA phosphodiesterase 1 (TDP1): qHTS in cells in absence of CPT; DT40 Tdp1-/- hTDP1 cells, no CPT, ATP luminescence, 48 h; Potency, µM (titrated, usually from 46.2 µM), inactives show at the top dose activity change, negative = growth inhibition, most hits filed as inhibitors; 15% of 420,000 active; further: potency means the concentration at half of the fitted maximal effect; nearly all actives have a fitted effect of over 55% in size
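Chicken DT40 Tdp1-/- cells stably complemented with human TDP1 were seeded at 400 cells/well with DMSO in place of 20 nM camptothecin. After compound pinning, cells grew at least 48 hr at 37 °C; viability read by CellTiter-Glo luminescence.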
IL-1B inflam inh: blocks inflammasome-driven IL-1 beta release; AID 743279; THP-1 LPS/ATP IL-1B secretion, AlphaLISA, 16 h; stronger effect = lower value; 4.7% of 360,000 active; activity change, % at 57.5 µM; in the data active means activity change below about -50%; inconclusive means mostly about -30% to -49%
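Secreted IL-1B measured by AlphaLISA bead assay after 16 h compound exposure of THP-1 cells; compounds (final up to 57.5 uM) added 1 h before LPS (250 ng/mL) and ATP (1.25 mM) stimulation; lower signal means less secretion.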
12-LOX inh: inhibitors of human 12S-lipoxygenase ALOX12 | purified 12hLO, xylenol orange hydroperoxide absorbance | Potency, µM (top dose mostly 108 µM), without a hit: at the highest dose activity change, negative = inhibition, hits mostly inhibitors | AID 1671190 | 1.1% of 580,000 active; further: potency means the concentration at half of the fitted maximal effect
Target sequence (P18054 whole entry, looked up): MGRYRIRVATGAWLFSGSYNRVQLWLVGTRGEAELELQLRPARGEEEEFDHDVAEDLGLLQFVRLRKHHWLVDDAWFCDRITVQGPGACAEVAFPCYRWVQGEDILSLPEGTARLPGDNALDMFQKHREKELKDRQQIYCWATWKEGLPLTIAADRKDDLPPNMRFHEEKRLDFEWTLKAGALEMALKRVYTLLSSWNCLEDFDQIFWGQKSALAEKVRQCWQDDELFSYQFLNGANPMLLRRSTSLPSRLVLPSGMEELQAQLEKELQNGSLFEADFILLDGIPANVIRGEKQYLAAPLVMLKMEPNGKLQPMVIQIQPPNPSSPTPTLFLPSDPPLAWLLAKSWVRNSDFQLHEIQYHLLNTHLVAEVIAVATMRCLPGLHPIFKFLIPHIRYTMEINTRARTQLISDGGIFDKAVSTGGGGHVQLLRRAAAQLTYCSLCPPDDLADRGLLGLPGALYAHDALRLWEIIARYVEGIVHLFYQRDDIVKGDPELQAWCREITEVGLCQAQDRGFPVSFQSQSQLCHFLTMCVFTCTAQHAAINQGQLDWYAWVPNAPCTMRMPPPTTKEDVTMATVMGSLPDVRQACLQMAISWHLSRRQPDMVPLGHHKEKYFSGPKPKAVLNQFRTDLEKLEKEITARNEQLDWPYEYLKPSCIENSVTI
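Purified human 12hLO at 150 nM in 25 mM Hepes, 0.01% Triton X-100, pH 7.0, preincubated 15 min at room temperature with compound. Reaction started with 40 uM arachidonic acid, 30 min at room temperature. Hydroperoxide measured by Fe-xylenol orange, 573/405 nm absorbance ratio.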
TDP1 cell CPT: growth inhibition of DT40 Tdp1-/-;hTDP1 cells with camptothecin (screen for TDP1 inhibitors); 12% of 420,000 active; AID 686979; Potency, µM (series often up to 46.2 µM), inactives show top-dose activity change, negative = growth inhibition, usual class: inhibitors; chicken DT40 Tdp1-/-;hTDP1 cells + 20 nM CPT, ATP luminescence, 48 h; further: potency means the concentration at half of the fitted maximal effect; nearly all actives have a fitted effect of over 55% in size
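Chicken DT40 Tdp1-/- cells complemented with human TDP1, 400 cells/well, exposed to compounds plus 20 nM camptothecin for at least 48 h at 37 C; viability read as ATP content by CellTiter-Glo luminescence.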
HT1080-NT tox: kills 2HG-producing HT-1080-NT fibrosarcoma cells. Potency, µM (titrated, usually from 46.1 µM), inactives show at the highest dose activity, negative = less viability, hits mostly cytotoxic. 1.6% of 360,000 active. HT-1080-NT fibrosarcoma viability, CellTiter-Glo ATP luminescence, 48 h;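 further: NT is the 2HG producing partner of a matched IDH1 knockdown line; potency means the concentration at half of the fitted maximal effect; 0% = DMSO-treated cells and -100% = media-only wells without cells; nearly all actives have a fitted effect of over 55% in size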
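HT-1080-NT fibrosarcoma cells (2HG-overproducing), 750 cells/well in RPMI with 5% FBS, dosed after 2 h and incubated 48 h at 37C. CellTiter-Glo luminescence normalized to DMSO and no-cell wells; concentration-response curves fitted and classed.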
HT1080 IDH1KD tx: HT-1080 IDH1 knockdown cell toxicity (counter line); HT-1080 IDH1 knockdown viability, ATP luminescence, 48 h; 2% of 360,000 active; AID 686971; Potency, µM (doses to about 46.1 µM), for the others: top-dose activity, negative = toxicity, actives largely listed as cytotoxic;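 further: potency means the concentration at half of the fitted maximal effect; 0% = DMSO wells and -100% = cell-free medium wells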
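In this qHTS, HT-1080 cells depleted of IDH1 are exposed for 48 h at 37 °C to compound titrations. Toxicity is scored from CellTiter-Glo luminescence, with DMSO as full viability and medium alone as none.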
An asterisk follows results filed as active; i = inactive; ? = inconclusive; / = no result shown; [ ] = remark or other dose. The sample as a whole holds a higher share of hits than the screen did. Unless noted, the call rests on the fitted dose curve; in most records, active means well fitted curve in the direction sought with a large enough effect; inconclusive means small, poorly fitted or top-dose-only effect, or another doubt; inactive means no such curve, though single readings can be large; an effect the other way counts as inactive or inconclusive. Unless noted, on the % scale 0 is the no-effect control and ±100 the full control effect.

SMILES	DT40 TDP1 no CPT	IL-1B inflam inh	12-LOX inh	TDP1 cell CPT	HT1080-NT tox	HT1080 IDH1KD tx
COc1ccc(S(=O)(=O)N2CCN(CC(=O)Nc3cc(C(F)(F)F)ccc3Cl)CC2)cc1	10µM*	-17	/	?	-2%	-16%
O=C(CSc1nc2c([nH]c3ccccc32)c(=O)n1-c1ccc(F)cc1)NC1CCCCC1	?	/	-3%	15µM*	/	/
CC(C)NC(=O)c1ccccc1OCC1CCCN(Cc2cn(C)c3ccccc23)C1 (stereo unspecified)	/	/	23%	/	/	/
CCc1ccccc1Oc1nc(NC(C)C)nc2ccsc12	?	41	-28%	?	0%	-15%
O=C(CN1C(=O)CSc2cc(S(=O)(=O)N3CCCCCC3)ccc21)NCCc1ccccc1	?	-62*	-4%	?	0%	-3%
Cc1ccc(-c2[nH]ncc2CNCc2ccccc2)cc1	18µM*	/	27%	11µM*	/	/
CSc1ccccc1OCc1cc(C(=O)NCCC2=CCCCC2)no1	-29%	18	477%	-19%	?	-19%
O=C(CN1C(=O)S/C(=C/c2cccs2)C1=O)N1CCCC1	3%	0	3%	-3%	0%	7%
COc1ccc(C2=NN(C(=O)c3cccc([N+](=O)[O-])c3)C(c3cccc([N+](=O)[O-])c3)C2)cc1 (stereo unspecified)	-14%	-4	20%	3%	-4%	-13%
O=C(NC1CCCCC1)C(c1ccnc2ccccc12)N1CCOCC1 (stereo unspecified)	-16%	0	?	-27%	3%	4%
Cc1nc2ccc(C(=O)OCC(=O)NC3CCCC3)cc2nc1C	/	/	28%	/	/	/
COCC(C)N(C)C(=O)c1cc2ccccc2c(OC)n1 (stereo unspecified)	/	/	-3%	/	/	/
Cc1onc(-c2c(F)cccc2Cl)c1C(=O)OCC(=O)c1c(N)n(C)c(=O)n(C)c1=O	?	11	42%	?	?	-23%
Cc1nc(Cl)sc1C(=O)Nc1ccccc1Cl	?	-14	11%	5%	9%	-1%
COc1ccccc1-c1ccc2ncnc(N3CCOCC3)c2c1	21µM*	/	-10%	18µM*	/	/
CN(Cc1ccccc1)C1CCCc2ccccc21 (stereo unspecified)	/	/	46%[176 µM]	/	/	/
Cc1cc(-n2c(C)cc(C(=O)COc3cccnc3[N+](=O)[O-])c2C)no1	15µM*	12	-6%	12µM*	0%	-8%
CC(C)(C)[C@H]1COC(=O)[C@H](Cc2ccc(F)cc2)CC/C=C/C[C@@H](CC(=O)N[C@H](CO)Cc2ccccc2)C(=O)N1	21µM*	12	?	?	5%	2%
Cc1cc(C)c(Cn2c3ccccc3c3cnn(CC(=O)NCc4cccs4)c(=O)c32)c(C)c1	21µM*	/	?	15µM*	/	/
COc1ccc(CNC(=O)CCc2ncc(-c3ccc(C)c(C)c3)o2)cc1	/	/	19%	/	/	/
O=c1c2ccccc2nc(-c2ccoc2)n1CCc1ccccc1	6.5µM*	-4	?	7.3µM*	-25%	-1%[9.24 µM]
Cc1cccc2c1NC(=O)C2(O)c1c(C)[nH]c2ccccc12 (stereo unspecified)	/	/	-50%	/	/	/
COC(=O)C1CCCCN1C(=O)CCc1nnc(CCc2c[nH]c3ccccc23)o1 (stereo unspecified)	-30%	-5	-1%	?	10%	2%
Cc1ccccc1NC(=O)c1c2c(nc3ccccc13)C(=O)N(C1CCCCC1)C2	21µM*	/	-6%	?	/	/
COc1ccc(-c2ccc([C@H]3[C@H]4C=CC[C@@H](C)[C@@H]4C(=O)N3Cc3ccccc3)c(F)c2)cc1C	15µM*	11	-3%	15µM*	-15%	-7%
SMILES	DT40 TDP1 no CPT	IL-1B inflam inh	12-LOX inh	TDP1 cell CPT	HT1080-NT tox	HT1080 IDH1KD tx
O=C(Nc1ccc2c(c1)OCO2)C1CCc2sc(C(=O)N3CCCC3)cc2C1 (stereo unspecified)	/	/	-5%	/	/	/
Cc1ccccc1NC(=O)CCn1nc(-c2ccc(Cl)cc2)c2ccccc2c1=O	-28%	/	-24%	?	/	/
COc1ccccc1Nc1nn2c(=O)c3ccc(C(=O)NCc4ccc(F)cc4)cc3nc2s1	2.3µM*	/	?	3.7µM*	/	/
COc1ccc(CNC(=O)c2cc(C(C)C)nc3onc(C)c23)cc1OC	/	/	-10%	/	/	/
CC1CCN(S(=O)(=O)c2ccc(C(=O)Nc3ncccc3O)cc2)CC1	15µM*	i	13%	?	0%	-2%
CCCN1CCN(CCNC(=O)Nc2ccc(OC)c(OC)c2)CC1	1%	/	-14%	?	/	/
c1ccc(-c2noc(-c3cncnc3N3CCN(C4CCCCC4)CC3)n2)cc1	/	/	30%	/	/	/
Cc1cc(Cl)c(S(=O)(=O)N2CCN(c3ccccn3)CC2)cc1OCC(=O)NC1CCCCC1	21µM*	?	3%	?	?	-8%
O=C(O)c1ccc(/C=C/C(=O)c2ccc(Br)cc2)cc1	/	/	3%	/	/	/
O=C(CN1C(=O)/C(=C/c2ccccc2)SC1=S)N1CCN(CCc2ccccn2)CC1	12µM*	8	-5%	8.2µM*	4%	7%
COc1ccc(/C=C/c2cc(C(=O)O)c3ccccc3n2)cc1OC	/	/	18µM*	/	/	/
CC1CCN(C(=O)CCc2nnc3ccc(N4CCC5(CC4)OCCO5)nn23)CC1	14%	-8	-7%	-3%	1%	7%
Cc1nc(N)sc1C(=O)N/N=C/c1ccccc1[N+](=O)[O-]	/	/	-9%	/	/	/
CC(NNC(=S)N1CCN(c2ccccn2)CC1)c1nccc2ccccc12 (stereo unspecified)	0.018µM*	-101*	?	0.0092µM*	-19%	?
COc1ccc(CCNC(=O)C2CC(c3ccc(C(F)(F)F)cc3)=NO2)cc1 (stereo unspecified)	15µM*	5	0%	?	11%	6%
COc1ccccc1NNC(=O)c1cc(C(C)(C)C)nn1Cc1ccccc1	23µM*	-56*	3%	1%	-2%	-10%
CCOC(=O)c1cc(-c2ccc(OC)cc2)n(CCC(=O)NCCN2CCC(C)CC2)c1C	?	?	-17%	?	-15%	-17%
CCCc1nnc(NC(=O)c2cc(=O)c3cc(Cl)c(C)cc3o2)s1	/	/	22%	/	/	/
